Compound activity from PubChem.
Shown are actives, neighbours in structure and some others; about 11% of the full set was active somewhere.
BAZ2B inh: inhibitors of human BAZ2B bromodomain | AlphaScreen BAZ2B-H3K14Ac peptide displacement | 360,000 tested, 4.4% active | Potency, µM (series often up to 114 µM), for the others: at the top dose activity change, negative = inhibition, usual class: inhibitors | Q9UIF8; further: on the % scale 0 is the no-effect control and ±100 the full control effect; nearly all actives have a fitted effect of over 60% in size
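Inhibition is scored as reduced AlphaScreen emission. The BAZ2B/b-H3(5-23)K14Ac complex (50 nM each) in PBS pH 7.4, 0.01% Tween-20 meets compound (up to 110 uM) for 30 min at RT before bead addition.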
G9a inh: G9a (human) methyltransferase inhibition; Q96KQ7; G9a H3K9 monomethylation, AlphaScreen, 2 h; Potency, µM (titrated, usually from 102 µM), for the others: at the top dose activity, negative = inhibition, usual class: inhibitors; 350,000 tested, 8.8% active; further: on the % scale 0 is the no-effect control and ±100 the full control effect; nearly all actives have a fitted effect of over 75% in size
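AlphaScreen read-out: biotin-H3K9 peptide (500 nM) methylation by 20 nM enzyme with 20 uM SAM, 2 h at room temperature after 15 min compound preincubation; anti-monomethyl H3K9 antibody plus donor/acceptor beads, 10 min dark.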
JMJD2A Tudor: JMJD2A Tudor domain (human) inhibition. O75164. AlphaScreen JMJD2A-Tudor / H3K4me3 peptide binding. Potency, µM (highest dose often 114 µM), for the others: top-dose activity change, negative = inhibition, most hits filed as inhibitors. 390,000 tested, 4.4% active. AID 504339; further: on the % scale 0 is the no-effect control and ±100 the full control effect; nearly all actives have a fitted effect of over 50% in size
HP1b chromo inh: blocks HP1-beta chromodomain binding to methylated histone tails; P83916; AlphaScreen HP1-beta / biotin-H3K9me3 peptide binding; Potency, µM (titrated, usually from 114 µM), inactives show top-dose activity change, negative = inhibition, actives largely listed as inhibitors; 390,000 tested, 0.56% active; further: nearly all actives have a fitted effect of over 70% in size
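Compound inhibition of the preformed complex between 50 nM HP1-beta and 50 nM biotinylated H3K9me3 peptide was read by AlphaScreen. Buffer was PBS pH 7.4 with 0.01% Tween-20. Incubations ran 30 min at room temperature, with 10 ug/mL donor/acceptor beads.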
L3MBTL1 block: L3MBTL1 (human) inhibition; AlphaScreen L3MBTL1–H3K9me1 peptide binding; Potency, µM (doses to about 57.1 µM), without a hit: at the top dose activity, negative = inhibition, actives largely listed as inhibitors; 230,000 tested, 0.66% active; further: on the % scale 0 is the no-effect control and ±100 the full control effect; nearly all actives have a fitted effect of over 60% in size
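L3MBTL1 (50 nM) pre-complexed 30 min with biotinylated H3(1-15)K9me1 peptide (75 nM), then compounds added for 30 min at room temperature; AlphaScreen streptavidin donor/nickel chelate acceptor beads (10 ug/mL final) read after 30 min dark incubation.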
The depositor's hits bear a star; [ ] = remark or other dose. The call rests on the fitted dose curve; in most records, active means well fitted inhibition curve with a large enough effect; inconclusive means small, poorly fitted or top-dose-only effect; inactive means no such curve, though single readings can be large or run the other way. Potency means the concentration at half of the fitted maximal effect.

For O=[N+]([O-])c1cccnc1SCc1ccccc1 the results were BAZ2B inh 31.6µM*, G9a inh 44.7µM*, JMJD2A Tudor 14.1µM* and HP1b chromo inh 35.5µM*.
COc1ccc(C(=O)c2ccccc2)c(O)c1 was read as BAZ2B inh 122.8%, G9a inh 5.5%[12.7 µM], JMJD2A Tudor 11.1%, HP1b chromo inh 68.1% and L3MBTL1 block 16.4%.
Screening Cc1ccc(S(=O)(=O)Nc2cc(Cl)c(O)c3ncccc23)cc1 returned BAZ2B inh 8.91µM*, G9a inh 7.94µM*, JMJD2A Tudor 22.4µM* and HP1b chromo inh 79.4µM*.
C/C=C(/C)C(=O)Nc1cccc(C2=NOC3(C2)C[C@H](C(N)=O)N(C(=O)c2ccc(Cl)cc2)C3)c1 (stereo not given in full) was read as BAZ2B inh -6.4%, G9a inh 2.3%[12.7 µM], JMJD2A Tudor -13.1% and HP1b chromo inh 37.9%.
`Cn1c(C23CC4CC(CC(C4)C2)C3)n[nH]c1=S` gave BAZ2B inh 6.3%, G9a inh 22.4µM*, JMJD2A Tudor 5.62µM*, HP1b chromo inh -0.1% and L3MBTL1 block 10.5%.
For COC(=O)C1=C(C)N(Cc2ccccc2)C(=NCc2cccc(C(F)(F)F)c2)N[C@H]1c1cccc(C(F)(F)F)c1 the results were BAZ2B inh -31.2%, JMJD2A Tudor -23.9%, HP1b chromo inh 24.1% and L3MBTL1 block 15.7%.
CN(CCOCCOc1ccc(F)cc1)Cc1ccccc1 was read as BAZ2B inh 79.4µM*, G9a inh inconclusive, JMJD2A Tudor 12.6µM*, HP1b chromo inh inconclusive and L3MBTL1 block -3.8%.
For CC(=O)N1CCC(=NNS(=O)(=O)c2cccc([N+](=O)[O-])c2)CC1 the results were BAZ2B inh -0.5%, G9a inh 10µM*, JMJD2A Tudor -16.7% and HP1b chromo inh 51.0%.
`O=C(NC(=S)Nc1ccc(N2CCOCC2)cc1)c1ccco1` gave BAZ2B inh -5.0%, G9a inh inconclusive, JMJD2A Tudor -28.6%, HP1b chromo inh -14.8% and L3MBTL1 block -6.2%.
`Cc1cc(C)c(NC(=O)Cc2ccc(-n3c(C)nc4cccnc43)cc2)c(C)c1` gave BAZ2B inh -7.8%, G9a inh -9.8%[59 µM], JMJD2A Tudor -21.4% and HP1b chromo inh 20.3%.
For OCC1O[C@@H](O[C@@H]2C(CO)OC(O)C(O)C2O)C(O)C(O)C1O (stereo not given in full) the results were G9a inh -38.6%[12.7 µM].
`Cc1cc(C)c(C#N)c(N2CCOCC2)n1` gave BAZ2B inh 1.0%, G9a inh -6.1%[59 µM], JMJD2A Tudor -31.2%, HP1b chromo inh 12.8% and L3MBTL1 block 4.5%.
COCCCn1c(=O)c2ccccc2n(Cc2ccccc2)c1=O was read as BAZ2B inh inconclusive, G9a inh 6.31µM*, JMJD2A Tudor -4.8%, HP1b chromo inh 41.5% and L3MBTL1 block -1.8%.
`COCCCNC(=O)C(C)n1c2ccccc2c2cnn(C)c(=O)c21` (stereo not given) gave BAZ2B inh 3.9%, G9a inh -2.2%[59 µM], JMJD2A Tudor -6.7% and HP1b chromo inh 32.4%.
Screening Cn1ccnc1SC(=O)N1c2ccccc2Sc2ccccc21 returned BAZ2B inh inconclusive, G9a inh inconclusive, JMJD2A Tudor 20µM* and HP1b chromo inh 2.5%.
Cc1ccc(C)c(NC(=O)CN2C(=O)C3(SCC(=O)N3c3ccc(C)c(C)c3)c3ccccc32)c1 (stereo not given) was read as BAZ2B inh 0.2%[57.1 µM], G9a inh -22.4%[59 µM], JMJD2A Tudor -16.8% and HP1b chromo inh 18.6%.
CN(C)CCCNS(=O)(=O)c1ccc(N2CCN(Cc3ccc4c(c3)OCO4)CC2)c([N+](=O)[O-])c1 was read as BAZ2B inh 22.4µM*, G9a inh 10µM*, JMJD2A Tudor 5.62µM* and HP1b chromo inh 22.4µM*.
Screening N#CCCN(C(=O)COC(=O)C12CC3CC(CC(O)(C3)C1)C2)c1ccc(F)cc1 returned BAZ2B inh 13.1%, G9a inh 1.41µM*, JMJD2A Tudor -5.4%, HP1b chromo inh 18.5% and L3MBTL1 block 4.5%.
`CCOC(=O)/C(C#N)=C/c1c(N2CCN(c3ccc(OC)cc3)CC2)nc2c(C)cccn2c1=O` gave BAZ2B inh 8.91µM*, G9a inh 8.91µM*, JMJD2A Tudor inconclusive and HP1b chromo inh inconclusive.
For O=C(CCN1CCc2ccccc2C(c2ccccc2)C1)c1ccc2c(c1)OCCO2 (stereo not given) the results were BAZ2B inh inconclusive, G9a inh inconclusive, JMJD2A Tudor inconclusive and HP1b chromo inh -12.7%.
For COc1cc(/C=N/Nc2ccc(F)cc2F)cc(OC)c1O the results were BAZ2B inh inconclusive, G9a inh 1.58µM*, JMJD2A Tudor 79.4µM*, HP1b chromo inh inconclusive and L3MBTL1 block -16.8%.
For COc1cc(OC)cc(C(=O)N2CCN(C3CCCCC3)CC2)c1 the results were BAZ2B inh inconclusive, JMJD2A Tudor 22.4µM*, HP1b chromo inh inconclusive and L3MBTL1 block -3.8%.
Screening CC1=NN(c2ccccc2)C(=O)C1N=Nc1ccccc1 (stereo not given) returned BAZ2B inh 3.16µM*, G9a inh 0.891µM*, JMJD2A Tudor inconclusive, HP1b chromo inh inconclusive and L3MBTL1 block -27.9%.
COc1ccc(C)cc1-n1nnnc1SCC(=O)NC1CCS(=O)(=O)C1 (stereo not given) was read as BAZ2B inh -2.8%, G9a inh -0.4%[12.7 µM], JMJD2A Tudor -3.3%, HP1b chromo inh 37.7% and L3MBTL1 block 5.6%.
Screening O=C(NCc1cccnc1)c1ccc(Cl)c(S(=O)(=O)Nc2ccccc2C(=O)NCc2cccnc2)c1 returned BAZ2B inh inconclusive, G9a inh 44.7µM*, JMJD2A Tudor -11.2%, HP1b chromo inh 36.3% and L3MBTL1 block 0.1%.
CC(=O)/C(N=Nc1cc(C)ccc1O)=C(\C)O was read as BAZ2B inh -38.0%, G9a inh inconclusive, JMJD2A Tudor -22.0%, HP1b chromo inh 13.7% and L3MBTL1 block -5.3%.
`COc1ccc(Nc2nccc(-c3cccc(N)c3)n2)cc1` gave BAZ2B inh 56.2µM*, G9a inh -23.2%, JMJD2A Tudor -35.1% and HP1b chromo inh -8.8%.
Screening c1ccc(-n2ncc3c(NCCN4CCCCC4)ncnc32)cc1 returned BAZ2B inh inconclusive, G9a inh 44.7µM*, JMJD2A Tudor 3.7%, HP1b chromo inh 35.6% and L3MBTL1 block 1.5%.
`Cc1cccc(-c2ncc(CN3CCN(CC(C)C)C(CCO)C3)cn2)c1` (stereo not given) gave BAZ2B inh -19.0%, G9a inh -4.5%[59 µM], JMJD2A Tudor 17.8µM*, HP1b chromo inh 10.6% and L3MBTL1 block 4.2%.
For COc1ccc(OC)c(-c2cc(C(=O)NCCCn3ccnc3)no2)c1 the results were BAZ2B inh inconclusive, G9a inh -44.2%, JMJD2A Tudor inconclusive, HP1b chromo inh 11.6% and L3MBTL1 block -0.9%.
`CCc1ccc(C(=O)c2cn(CC(=O)Nc3ccc(C)c(C)c3)c3ccccc3c2=O)cc1` gave BAZ2B inh inconclusive, G9a inh -29.9%[59 µM], JMJD2A Tudor -13.9% and HP1b chromo inh 37.9%.
